The campaign covered roughly 44,000 compounds. Fewer than 10 were called active. Calls follow the shape of the dose curve; as a rule, active = well fitted activation curve with a large enough effect; inconclusive = small, poorly fitted or top-dose-only effect, or another doubt; inactive = no such curve, though single readings can be large or run the other way. Only a sample is shown.
Target: Beta-2 adrenergic receptor (Homo sapiens) (UniProt P07550)
Assay: qHTS assay of beta-arrestin-biased ligands of beta2-adrenergic receptor: NCGC Sytravon Library Screen;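 also: 0% = DMSO and full agonism = EC100 isoproterenol or metaproterenol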
Settings: HTLA Tango cells, beta-arrestin recruitment, luciferase luminescence, 18 h; series mostly up to 46.1 µM; activation: at the top concentration
Text: The concept of biased agonism is an emerging concept of molecular pharmacology which proposes that seven transmembrane receptors (7TMRs) or G protein-coupled receptors (GPCRs), exist in multiple signaling conformations and complexes and that ligands (either agonists or antagonists) can induce signaling biased responses for distinct signal transduction cascades. […] Furthermore, accumulating evidence over the last decade has drawn attention to a novel function of beta-arrestins as signal transducers that scaffold various signaling molecules upon activation of 7TMRs. […] This beta-arrestin-biased signaling presumably leads to distinct physiological outcomes from those by G protein activation. Additionally, the active receptor conformations which prefer on this beta-arrestin signaling are likely different from those activating G protein signaling. […] The goal of this screening project will be to discover and optimize novel beta-arrestin-biased ligands for beta2-AR signaling. A luminescent cell-based assay for beta2-AR-mediated agonism, known as the Tango assay, has been validated in which ligand binding of a recombinant beta2-AR and subsequent recruitment of a recombinant beta-arrestin lead to the release of the transcriptional activator tTA, which upregulates transcription of a tTA-responsive luciferase gene. […] Compounds from the NCGC Sytravon Library collection were screened as a concentration-titration series that ranged from 46 microM to 0.6 nM. NIH Molecular Libraries Probe Production Network [MLPCN] NIH Chemical Genomics Center [NCGC] MLPCN Grant: Fast-track/HHSN271700800025C PI: Bryan Roth and Bob Lefkowitz
Tango cells were dispensed into white, solid, tissue-culture-treated 1536-well plates at 1500 cells/well in DMEM, containing 1% fetal bovine serum (FBS). Then, 23 nL of compounds or DMSO were delivered to each well using a pin tool. Plates were incubated at 37 degrees C, 5% CO2 for 18 hr. Then 2.5 uL luminescent substrate mix (in-house prepared: 150 mM Tris-Cl, pH 7.6, 3 mM MgCl2, 1% Triton X-100, 5 mM DTT, 0.5 mM CoA, 0.15 mM ATP, 0.44 mM D-luciferin, final concentrations) was added to each well. Plates were then incubated for 15 minutes at room temperature, and subsequently measured on a ViewLux plate reader for luminescent signal using a clear filter with a 10 second exposure and 2x binning. The %Activity was determined from the corrected luminescence values. […] Concentration-response curves were fitted to the signals arising from the resulting luminescence. The concentration-effect curves were then classified based on curve quality (r2), response magnitude and degree of measured activity, and compounds were subsequently categorized based on their curve class.

Chain of Beta-2 adrenergic receptor (Homo sapiens) (P07550 whole entry, looked up): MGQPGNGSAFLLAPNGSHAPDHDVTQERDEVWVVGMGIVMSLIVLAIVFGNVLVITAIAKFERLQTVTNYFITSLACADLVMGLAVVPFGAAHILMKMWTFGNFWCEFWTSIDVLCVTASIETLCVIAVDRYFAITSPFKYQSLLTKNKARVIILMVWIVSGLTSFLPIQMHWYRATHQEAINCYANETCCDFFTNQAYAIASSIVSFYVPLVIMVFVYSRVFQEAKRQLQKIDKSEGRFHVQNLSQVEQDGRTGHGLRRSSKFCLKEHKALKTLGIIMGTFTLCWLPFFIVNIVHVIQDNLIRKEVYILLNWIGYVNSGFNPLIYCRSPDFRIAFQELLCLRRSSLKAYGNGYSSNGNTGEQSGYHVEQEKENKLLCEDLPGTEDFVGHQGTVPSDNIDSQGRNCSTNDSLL

activation, inactive:
Cc1cc(C)cc(NS(=O)(=O)c2cc3c(cc2C)NC(=O)CO3)c1 -0.844%, Cc1[nH]c2ccccc2c1C(c1ccccc1)c1cccs1 (centres undefined) 0.001%, CCOC(=O)c1c(C)[nH]c(C)c1S(=O)(=O)N1CCC(C(=O)Nc2ccc(C)c(Cl)c2)CC1 -0.156%, Cc1csc2nc(COc3ccc(NC(=O)COc4ccccc4)cc3)cc(=O)n12 0.0821%, COc1ccc(OC)c(CNC(=O)c2c3c(nc4ccccc24)C(=O)N(C2CCCCC2)C3)c1 -0.621%, Cc1ccc(NC(=O)CN2C(=O)C(c3ccc(F)cc3)=NC23CCCCCC3)c(C)c1 -2.97%, CCOc1ccc(C(=O)Nc2ccc3nc4c(c(Nc5ccccc5OC)c3c2)CCCC4)cc1 1.06%, CCc1ccc(S(=O)(=O)c2nnn3c2nc(N2CCN(CC)CC2)c2sccc23)cc1 0.0012%, O=C(c1ccccc1F)N1CCC(c2nc3c(nnn3Cc3cccc(F)c3)c(=O)[nH]2)CC1 0.988%, Cc1cc(=O)c2cc(C(=O)Nc3cccc(C)c3C)ccc2[nH]1 -2.58%, O=C(Nc1nnc(S(=O)(=O)N2CCOCC2)s1)c1cccc(Br)c1 -0.507%, COc1cccc(-c2nnc(SCC(=O)N3CCC(C)CC3)o2)c1 0.664%, COc1ccc2c(C)c(CCC(=O)NCc3ccc(OC)c(OC)c3)c(=O)oc2c1 1.22%, O=C(Cn1cc(SCc2cccc(Cl)c2)c2ccccc21)N1CCCCC1 -0.201%, COc1ccc(-c2cn3c(n2)sc2cc(C(=O)Nc4ccccc4F)ccc23)cc1 0.202%, COc1cc(OC)c(OC)cc1/C=C/c1nc2ccccc2c(=O)n1-c1ccc(Br)c(C)c1 1.95%, CCOC(=O)c1c(S(=O)(=O)N2CCCC(C(=O)NCc3ccc(F)cc3)C2)c(C)n(CC)c1C (centres undefined) -1.48%, COc1ccc(CCNC(=O)CCCCn2c(=O)c3ccccc3n(Cc3ccccc3C)c2=O)cc1OC 8.59%, CCOc1ccc(S(=O)(=O)c2cn(Cc3ccccc3)c3ccc(OCC)cc3c2=O)cc1 0.937%, COc1ccc(NC(=O)CSc2nccn2C2CCCC2)cc1OC -2.77%, Cc1ccc(-c2cnc(C3CC3)o2)cc1S(=O)(=O)Nc1cccc(C)c1C 0.723%, COc1ccc(S(=O)(=O)NCC(c2ccco2)N2CCOCC2)cc1 (centres undefined) -2.12%, CCOC(=O)c1c(NC(C)=O)c2c3c(sc2n1Cc1c(C)cc(C)cc1C)CCCC3 -0.225%, COc1ccc(-c2[nH]c3c(c2-c2c(-n4cccc4)n(C)c(=O)n(C)c2=O)c(=O)n(C)c(=O)n3C)cc1 -2.25%, CC(C)c1ccc(NC(=O)Cn2nnc(C(=O)NCCc3ccccc3)c2N)cc1 -0.0029%, CCn1c(=O)cc(OCC(=O)Nc2cc(Cl)c(OC)cc2OC)c2ccccc21 1.08%, CCc1ccc(NC(=O)Cn2c(=O)n(CCC(=O)NCc3ccc4c(c3)OCO4)c(=O)c3ccccc32)cc1 1.01%, Cc1cc(C)cc(NC(=O)CSc2nc3nccnc3c(=O)n2CCc2c[nH]c3ccccc23)c1 -0.453%, Cc1c(NC(=O)Cc2ccccc2)cccc1-c1nc2cccnc2s1 -2.39%, COc1ccc(S(=O)(=O)NCC(c2ccc(N(C)C)cc2)N2CCCC2)cc1 (centres undefined) 1.28%, COc1ccc(N2CCN(S(=O)(=O)CCNC(=O)C(c3ccccc3)c3ccccc3)CC2)cc1 0.864%, N#C/C(=C\c1cccc(F)c1)c1nc(-c2cc3c(ccc4ccccc43)oc2=O)cs1 -0.271%, CCn1c2ccccc2c2nnc(N3CCN(c4cc(C)ccc4C)CC3)nc21 -0.208%, CCOc1ccc(OCC)c(NC(=O)c2c(C)nn(-c3ccccc3)c2-n2cccc2)c1 -4.02%, CCOc1ccc(CNC(=O)c2cc(=O)[nH]c3ccc(S(=O)(=O)N4CCCCC4)cc23)cc1 -0.314%, O=C(CC(NCc1cccnc1)C(=O)O)Nc1ccc(O)cc1 (centres undefined) 0.126%, CCc1nc2onc(C)c2c(=O)n1CC(=O)O -1.3%, CCCCc1nn2c(=O)cc(COC(=O)c3cccc(NC(=O)COc4ccccc4)c3)nc2s1 0.38%, COc1ccccc1C(=O)OCc1cc(=O)n2nc(-c3cccs3)sc2n1 -0.913%, CCOc1ccccc1CNC(=O)Nc1cn(CC(C)C)c(=O)c2ccccc12 0.473%, CC(=O)Nc1cc(C(=O)NCc2ccc(F)cc2Cl)ccc1Sc1ccc(Cl)cc1 0.0643%, O=S(=O)(c1ccc(Cl)cc1)c1nnn2c1nc(NC1CCCC1)c1sccc12 3.34%, CC(C)(C)c1ccc(C(=O)NCC(c2ccco2)S(=O)(=O)c2ccc(F)cc2)cc1 (centres undefined) -0.628%, COc1ccc(CCNc2nc(-c3ccc(Cl)cc3)cc(C(F)(F)F)n2)cc1OC 0.359%, CCOc1ccc(Nc2ncnc3scc(-c4ccc(OC)cc4)c23)cc1 0.966%, Cc1cccc(NC(=O)CSc2nnc(CNC(=O)c3cccc(C)c3)n2-c2ccccc2)c1 0.652%, Cc1c(C(=O)NCc2ccccc2Br)oc2ccc3c(c12)C(=O)CC(C)(C)O3 0.769%, O=c1c(NCc2cccs2)nccn1-c1ccccc1 -0.476%, COc1ccccc1Nc1c2c(nc3ccc(NC(=O)/C=C/c4cc(OC)c(OC)c(OC)c4)cc13)CCCC2 -0.0014%, CC(=O)N1CCc2cc(Br)cc(S(=O)(=O)CCC(=O)NCCc3ccc(Cl)cc3)c21 -1.89%, Cc1ccccc1CNC(=O)C1CCCN(S(=O)(=O)N(C)c2ccc(F)cc2)C1 (centres undefined) -0.584%, CCOc1cccc(CNC(=O)c2ccc(N3CCCC3)c(NC(=O)Nc3ccccc3CC)c2)c1 0.0293%, Cc1ccc(CN2CCC(CNC(=O)c3cnn(-c4ccccc4Cl)c3C3CCN(C(=O)OC(C)(C)C)CC3)CC2)cc1 -0.282%, COc1cc(OC)c(NC(=O)Cc2ccc(-n3c(C)nc4cccnc43)cc2)cc1Cl 0.0247%, COc1ccc2c(c1)c(N1CCCC1=O)c(C(=O)Nc1ccc(OC)c(Cl)c1)n2C 1.84%, O=C(CC1N=C2c3ccccc3N=C(SCc3ccc(F)cc3)N2C1=O)NCc1cccs1 (centres undefined) 10.6%, CCOc1ccc(C(=O)c2cn(Cc3ccc(F)cc3)c3ccc(F)cc3c2=O)cc1 -0.931%, COc1ccccc1CNC(=O)CCn1c(=O)c2ccccc2n(CC(=O)Nc2ccc(Br)cc2F)c1=O -1.31%, CCOc1ccc(N(CC)S(=O)(=O)N2CCCC(C(=O)NCc3ccc(Cl)cc3)C2)cc1 (centres undefined) 2.98%, COC(=O)c1cc(S(=O)(=O)N2CCN(c3cc(Cl)ccc3C)CC2)c[nH]1 0.398%, Cc1ccc(Cl)cc1NC(=O)CSc1nc2ccccc2nc1Cc1ccccc1 -0.671%, COC(=O)c1ccc2c(c1)N(CC(=O)Nc1ccc(C)c(C)c1)C(=O)c1ccccc1S2 0.0004%, CCc1ccccc1NC(=O)CSc1nnc(-c2ccccc2)c(-c2ccccc2)n1 0.425%, COc1ccc(-c2c(C)c3ccc(O)c(CN4CCN(C)CC4)c3oc2=O)cc1OC 0.151%, CCOC(=O)c1ccc2c(c1)N(Cc1cccc(OC)c1)C(=O)c1ccccc1S2(=O)=O -1.14%, CCN(Cc1ccccc1)Cc1c(O)ccc2c(=O)c(-c3ccc(Cl)cc3Cl)coc12 0.878%, COC(=O)c1ccc(Cn2c(SCC(=O)N(C)c3ccccc3)nc3ccccc32)cc1 0.519%, Cc1ccc(CNC(=O)CCNS(=O)(=O)c2ccc3c(c2)oc(=O)n3C)cc1 0.362%, CSc1ccc(CCNC(=O)c2cc(C)nc3c2c(C)nn3-c2cccc(F)c2)cc1 1.93%, COc1cc(NC(=O)c2cc3ccc4cccnc4c3[nH]2)cc(OC)c1OC 1.03%, CCCCCn1c(=O)[nH]c2cc(C(=O)Nc3ccc(F)cc3)ccc2c1=O 0.0091%, Cc1ccc(NC(=O)Nc2sc3nc4n(c(=O)c3c2C)CCC(C)CC4)c(Cl)c1 (centres undefined) 0.293%, Cc1ccc(-n2ncc(C(=O)N(C)Cc3ccccc3)c2-n2cccc2)cc1 -1.39%, COc1ccccc1NC(=O)C1=C(C)Nc2ncnn2C1c1sccc1C (centres undefined) -0.49%, Cc1ccc(CNC(=O)CCC(=O)N2CC(C)Sc3ccccc32)cc1 (centres undefined) -0.354%, COc1ccccc1N1CCN(CCCNC(=O)c2cnn(-c3ccccc3Cl)c2C2CCN(C(=O)OC(C)(C)C)CC2)CC1 0.105%, Cc1ccc(Cl)cc1NC(=O)C(C)n1nnc2sc(-c3ccccc3)cc2c1=O (centres undefined) -0.567%, Cc1ccc(Cl)cc1NC(=O)Cc1ccc(-n2c(C)nc3cccnc32)cc1 1.55%, Cc1cc2c(cc3c(SCc4nc(-c5ccccc5)oc4C)nnc(C)n32)o1 -0.472%, Cc1ccc(-c2nn3c(=O)cc(CN4CCN(C(=O)Nc5cccc(C(F)(F)F)c5)CC4)nc3s2)cc1 -0.373%, Cc1ccccc1NC(=O)Cn1c(=O)n(CCc2ccccc2)c(=O)c2ccccc21 -2.33%, CCCn1c2ccccc2c2cnn(CC(=O)N(CC)c3cc(C)ccc3C)c(=O)c21 0.931%, O=C(COc1ccc(Cl)cc1)Nc1ccccc1OCc1cc(=O)n2ccccc2n1 -0.53%, CCc1ccccc1NC(=O)CCOc1ccccc1 -1.06%, CCC(C(=O)Nc1cc(OC)ccc1OC)n1c(=O)c(C(F)(F)F)nc2ccccc21 (centres undefined) 0.639%, Cc1ccc(CN2COc3cc(C)c4c(oc(=O)c5ccccc54)c3C2)cc1 0.158%, COc1ccc(OC)c(-c2csc(-c3c(N)c(C(=O)c4ccccc4)n4ccccc34)n2)c1 -3.81%, COc1ccc(CNC(=O)c2ccc3c(c2)nc2n3CCOC2)c(OC)c1 1.39%, CCOC(=O)c1scc(-c2ccc(C)cc2)c1S(=O)(=O)Nc1cc(C)ccc1C -0.489%, CCN(CCCNC(=O)c1ccc(Sc2ccc(C)cc2)c(NC(C)=O)c1)c1cccc(C)c1 0.426%, CCOc1cccc(NC(=O)c2ccc(F)c(S(=O)(=O)N(CC)c3cccc(C)c3)c2)c1 0.916%, COc1ccc(C(=O)c2oc3ccccc3c2NC(=O)COc2cccc(C)c2)cc1 -1.04%, Cc1ccccc1OCc1ccc(-c2nc(C#N)c(N3CCCCC3)o2)o1 -3.83%, CCCCc1nn2c(=O)cc(COC(=O)c3ccc(NC(=O)c4ccccc4C)cc3)nc2s1 0.536%
